# From PubChem BioAssay (NCATS)
# Records with an inconclusive call do not appear. Where a call stands in place of a potency, no number is given. Calls of active or inactive are those of the source. The call rests on the fitted dose curve; in most records, active means well fitted inhibition curve with a large enough effect; inconclusive means small, poorly fitted or top-dose-only effect; inactive means flat fitted curve, though single readings scatter.
# What was measured:
# Assay in all cases: qHTS profiling for inhibitors of Plasmodium falciparum proliferation (AID 504749); further: nearly all actives have a fitted effect of over 60% in size
# Settings in all cases: P. falciparum in erythrocytes, SYBR Green DNA, 72 h; series mostly up to 28.7 µM
# CP268 = system: CP268
# Summary of the method: (§1)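 Fluorescence of SYBR Green-bound parasite DNA, read at 485/535 nm, served as the growth measure. Infected erythrocytes were cultured with compound 72 h; artemisinin (0.29 uM) and DMSO wells defined the normalization range.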
# CP269 = system: CP269
# Summary of the method: as §1
# CP286 = system: CP286
# Summary of the method: as §1
# CP291 = system: CP291
# Summary of the method: as §1
# CP297 = system: CP297
# Summary of the method: as §1
# CP305 = system: CP305
# Summary of the method: as §1
# CP315 = system: CP315
# Summary of the method: as §1
# CP325 = system: CP325
# Summary of the method: as §1
# CP329 = system: CP329
# Summary of the method: as §1
# CP335 = system: CP335
# Summary of the method: as §1
# DFO2036 = system: DFO2036
# Summary of the method: as §1
# DIV14 = system: DIV14
# Summary of the method: as §1
# DIV17 = system: DIV17
# Summary of the method: as §1
# DIV30 = system: DIV30
# Summary of the method: as §1
# Dd2 = system: Dd2
# Summary of the method: as §1
# ECU = system: ECU
# Summary of the method: as §1
# FAB9 = system: FAB9
# Summary of the method: as §1
# GB4 = system: GB4
# Summary of the method: as §1
# HB3 = system: HB3
# Summary of the method: as §1
# ICS = system: ICS
# Summary of the method: as §1
# Potency means the concentration at half of the fitted maximal effect.
SMILES,Potency (CP268),Potency (CP269),Potency (CP286),Potency (CP291),Potency (CP297),Potency (CP305),Potency (CP315),Potency (CP325),Potency (CP329),Potency (CP335),Potency (DFO2036),Potency (DIV14),Potency (DIV17),Potency (DIV30),Potency (Dd2),Potency (ECU),Potency (FAB9),Potency (GB4),Potency (HB3),Potency (ICS)
CCCCc1ccc2nc(NC(=O)OC)[nH]c2c1,inactive,inactive,inactive,inactive,inactive,inactive,inactive,inactive,inactive,inactive,inactive,inactive,inactive,inactive,inactive,inactive,inactive,inactive,inactive,inactive
CCC1=C(C)CN(C(=O)NCCc2ccc(S(=O)(=O)NC(=O)NC3CCC(C)CC3)cc2)C1=O (stereo unspecified),inactive,inactive,inactive,inactive,inactive,inactive,inactive,inactive,inactive,inactive,inactive,inactive,inactive,inactive,inactive,inactive,inactive,inactive,inactive,inactive
c1ccc2[nH]c(-c3cscn3)nc2c1,inactive,inactive,inactive,inactive,–,inactive,inactive,inactive,inactive,inactive,inactive,inactive,inactive,inactive,inactive,inactive,inactive,inactive,inactive,inactive
C[Se]CCC(N)C(=O)O (stereo unspecified),inactive,inactive,inactive,inactive,–,inactive,inactive,inactive,inactive,inactive,inactive,inactive,inactive,inactive,inactive,inactive,inactive,inactive,inactive,inactive
O=C1c2ccccc2-c2n[nH]c3cccc1c23,inactive,inactive,inactive,inactive,inactive,inactive,inactive,inactive,inactive,–,inactive,inactive,inactive,inactive,inactive,inactive,inactive,–,inactive,–
Oc1ccc(OCc2ccccc2)cc1,inactive,inactive,inactive,inactive,inactive,–,inactive,inactive,inactive,inactive,inactive,inactive,inactive,inactive,inactive,inactive,inactive,inactive,inactive,–
CNC[C@H](O)c1ccc(O)c(O)c1,inactive,inactive,inactive,inactive,inactive,inactive,inactive,inactive,inactive,–,inactive,inactive,inactive,inactive,inactive,inactive,inactive,inactive,inactive,inactive
COC1=C(OC)C(=O)C(CCCCCCCCCCO)=C(C)C1=O,inactive,inactive,inactive,inactive,inactive,inactive,inactive,inactive,inactive,inactive,inactive,inactive,–,inactive,inactive,inactive,inactive,–,inactive,inactive
N=C(N=C(N)N)N1CCOCC1,inactive,inactive,inactive,inactive,inactive,inactive,inactive,inactive,–,inactive,inactive,inactive,inactive,inactive,inactive,inactive,inactive,inactive,inactive,inactive
CCN(CC)CCOc1ccc(Cc2ccccc2)cc1,inactive,inactive,inactive,inactive,inactive,inactive,inactive,inactive,inactive,inactive,inactive,–,inactive,inactive,inactive,inactive,inactive,inactive,inactive,inactive
CCCCN(CCCC)CCC(O)c1cc2c(Cl)cc(Cl)cc2c2cc(C(F)(F)F)ccc12 (stereo unspecified),0.051 µM (active),0.0161 µM (active),0.0089 µM (active),0.0287 µM (active),0.0181 µM (active),0.0361 µM (active),0.051 µM (active),0.0287 µM (active),0.051 µM (active),0.0081 µM (active),0.0089 µM (active),–,–,0.0102 µM (active),0.0028 µM (active),0.0079 µM (active),11.2 nM (active),–,0.0063 µM (active),0.0006 µM (active)
CN(C)CCc1c[nH]c2ccc(Cn3cncn3)cc12,inactive,inactive,inactive,inactive,inactive,inactive,inactive,inactive,inactive,inactive,inactive,inactive,inactive,inactive,inactive,inactive,inactive,inactive,inactive,inactive
O=c1oc2cc(O)ccc2s1,inactive,inactive,inactive,inactive,inactive,inactive,inactive,inactive,inactive,inactive,inactive,–,–,inactive,inactive,inactive,inactive,–,inactive,–
CCOc1cc(CC(=O)N[C@@H](CC(C)C)c2ccccc2N2CCCCC2)ccc1C(=O)O,inactive,inactive,inactive,inactive,inactive,inactive,inactive,inactive,inactive,inactive,inactive,inactive,inactive,inactive,inactive,inactive,inactive,inactive,inactive,inactive
CC(C)c1ccc2oc3nc(N)c(C(=O)O)cc3c(=O)c2c1,inactive,inactive,inactive,inactive,inactive,inactive,inactive,inactive,inactive,inactive,inactive,inactive,inactive,inactive,inactive,–,inactive,inactive,inactive,inactive
Nc1ccn([C@@H]2O[C@H](CO)[C@@H](O)C2O)c(=O)n1 (stereo partly specified),inactive,inactive,inactive,inactive,inactive,inactive,inactive,inactive,inactive,inactive,inactive,inactive,inactive,–,inactive,inactive,inactive,inactive,inactive,inactive
CCCc1cc(=O)[nH]c(=S)[nH]1,inactive,inactive,inactive,inactive,inactive,inactive,inactive,inactive,inactive,inactive,inactive,inactive,inactive,inactive,inactive,inactive,inactive,inactive,inactive,inactive
COc1cc(OC)c(C(=O)CCCN2CCCC2)c(OC)c1,inactive,inactive,inactive,inactive,inactive,inactive,inactive,inactive,inactive,inactive,inactive,inactive,–,inactive,inactive,inactive,inactive,inactive,inactive,inactive
CNC[C@@H](O)[C@@H](O)[C@H](O)[C@H](O)CO,inactive,inactive,inactive,inactive,inactive,inactive,inactive,–,inactive,inactive,inactive,inactive,inactive,inactive,inactive,inactive,inactive,inactive,inactive,inactive
Clc1ccc(C(Cn2ccnc2)OCc2ccsc2Cl)c(Cl)c1 (stereo unspecified),12 µM (active),6.75 µM (active),7.08 µM (active),12 µM (active),3.79 µM (active),12 µM (active),15.1 µM (active),12 µM (active),13.5 µM (active),4.78 µM (active),3.16 µM (active),1.9 µM (active),1.69 µM (active),4.78 µM (active),3.16 µM (active),1.41 µM (active),–,1.69 µM (active),3.16 µM (active),1 µM (active)
COc1cc2c(cc1OC)C1CC(=O)C(CC(C)C)CN1CC2 (stereo unspecified),inactive,inactive,inactive,inactive,inactive,inactive,inactive,inactive,inactive,inactive,inactive,inactive,inactive,inactive,inactive,inactive,inactive,inactive,inactive,inactive
CN(C)C(=O)COC(=O)Cc1ccc(OC(=O)c2ccc(N=C(N)N)cc2)cc1,inactive,inactive,inactive,inactive,inactive,inactive,inactive,inactive,inactive,inactive,inactive,inactive,inactive,inactive,–,inactive,inactive,inactive,inactive,inactive
Cc1c(OCC(F)(F)F)ccnc1CS(=O)c1nc2ccccc2[nH]1 (stereo unspecified),inactive,inactive,inactive,inactive,inactive,inactive,inactive,inactive,inactive,inactive,inactive,–,inactive,inactive,inactive,inactive,inactive,inactive,inactive,–
O=C(CS(=O)Cc1ccco1)NCC=CCOc1cc(CN2CCCCC2)ccn1 (stereo unspecified),inactive,inactive,inactive,inactive,–,inactive,inactive,inactive,inactive,inactive,inactive,inactive,inactive,inactive,inactive,inactive,inactive,inactive,inactive,inactive
CCOC(=O)c1c(C)n(C)c2ccc(O)cc12,inactive,inactive,inactive,inactive,inactive,inactive,inactive,inactive,inactive,inactive,inactive,inactive,inactive,inactive,inactive,inactive,inactive,inactive,inactive,inactive
N[C@@H](Cc1cc(I)c(Oc2cc(I)c(O)c(I)c2)c(I)c1)C(=O)O,inactive,inactive,inactive,inactive,inactive,inactive,inactive,inactive,inactive,inactive,inactive,inactive,inactive,inactive,inactive,inactive,inactive,inactive,inactive,inactive
COC(=O)C1=C(C)NC(C)=C(C(=O)OCCCN2CCC(c3ccccc3)(c3ccccc3)CC2)C1c1cccc([N+](=O)[O-])c1 (stereo unspecified),9.53 µM (active),4.78 µM (active),2.82 µM (active),6.75 µM (active),4.78 µM (active),7.57 µM (active),9.53 µM (active),6.01 µM (active),8.49 µM (active),4.26 µM (active),7.94 µM (active),3.38 µM (active),4.26 µM (active),4.78 µM (active),3.55 µM (active),4.47 µM (active),–,1.9 µM (active),8.91 µM (active),1.41 µM (active)
